# Compounds without any hit were thinned out: in the full panel of roughly 83,000, 20% have a hit.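 Each cell line was grown in a 96-well plate and treated with one concentration of compound for 48 hours. Values below 10 were considered active.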 A number with no mark means an inactive call. The source made the active and inactive calls.
# Key:
# Experiment in all cases: NCI-60 one-dose screen, 48 h (100 = growth as untreated, 0 = no growth, -100 = all killed)
# Details in all cases: 10 µM unless noted
# SK-MEL-2 melanoma = system: SK-MEL-2 melanoma
# EKVX NSCLC = system: EKVX NSCLC
# SN12C renal = system: SN12C renal
# UO-31 renal = system: UO-31 renal
# TK-10 renal = system: TK-10 renal
# ACHN renal = system: ACHN renal
# CAKI-1 renal = system: CAKI-1 renal
# A498 renal = system: A498 renal
# CCRF-CEM leukemia = system: CCRF-CEM leukemia
# MOLT-4 leukemia = system: MOLT-4 leukemia
Structure (SMILES),growth (SK-MEL-2 melanoma),growth (EKVX NSCLC),growth (SN12C renal),growth (UO-31 renal),growth (TK-10 renal),growth (ACHN renal),growth (CAKI-1 renal),growth (A498 renal),growth (CCRF-CEM leukemia),growth (MOLT-4 leukemia)
C=CCn1c(SCC(=O)Nc2ccc(/C(C)=N/O)cc2)nnc1-c1cc(-c2ccc(S(N)(=O)=O)cc2)nc2ccccc12,83.7%,91.8%,77.7%,74.5%,121%,96.9%,51.9%,89.2%,45.8%,37.9%
Clc1ccc(-c2cc(-c3ccccc3)nc(NCCNc3ccnc4cc(Cl)ccc34)n2)cc1,78.8%,88.4%,-48% (active),36.4%,106%,10.1%,5.52% (active),53.3%,-2.14% (active),-1.52% (active)
Cc1ccccc1Nc1cc(O)c2c(=O)cc(-c3ccccc3)oc2c1,65.7%,35.5%,31.8%,42.3%,110%,34.5%,39%,31.3%,29.5%,25.8%
C=C1C(=O)O[C@H]2[C@H]1CC/C(COC(=O)c1cc3cc(Cl)ccc3[nH]1)=C\CC[C@@]1(C)O[C@@H]21,-84.2% (active),-83% (active),-61.2% (active),-93.6% (active),-99.3% (active),-89.2% (active),-89.8% (active),-11.9% (active),-24.8% (active),-21% (active)
COc1ccc2[nH]cc(-c3nc(-c4c[nH]c5c(Cl)nccc45)cs3)c2c1,59.3%,62.8%,56.5%,32.4%,49.6%,16.1%,61.6%,-15.3% (active),24.7%,41.1%
COc1ccc(CCN(CC(=O)N(CC(N)=O)C2CCC[C@@H]2OCc2ccccc2)C(=O)CN(C(=O)CN(CCc2ccc(Cl)cc2)C(=O)CN(C(=O)CN(C)Cc2ccccc2F)[C@H](C)C2CCCCC2)[C@H](C)C2CCCCC2)cc1OC (stereo not given in full),1.88% (active),30.8%,35.3%,37.3%,15.6%,28.8%,94.7%,32%,7.58% (active),-37% (active)
NC(=O)c1c(NC(=O)c2cccs2)sc2c1CCC(=O)C2,81.6%,69.6%,44.9%,28.8%,59.8%,22%,-1.29% (active),95%,8.75% (active),13.6%
CN1CCN(C(=O)[C@@]2(C)CC[C@]3(C)CC[C@]4(C)C(=CC[C@@H]5[C@@]6(C)CCC(=O)NC(C)(C)[C@@H]6CC[C@]54C)[C@@H]3C2)CC1,78.3%,79.6%,58%,48.3%,79.4%,69.9%,42.5%,73.1%,29%,15.8%
CCOC(=O)c1c(C)c2c(n1Cc1ccccc1)CSCC2=O,-14.5% [100 µM] (active),12.4% [100 µM],13.7% [100 µM],24.6% [100 µM],11.5% [100 µM],10.6% [100 µM],-30.5% [100 µM] (active),25.6% [100 µM],10.5% [100 µM],12.9% [100 µM]
Cc1ccc(-c2nc(N3CCNCC3)c3oc(-c4ccc(C)cc4)nc3n2)cc1,99.2%,120%,50.9%,64.6%,-30.4% (active),50.7%,101%,94.8%,-72.2% (active),-72.6% (active)
CCN1CCN(CC(=O)Nc2nc3ccc(NCc4ccc(F)cc4)cc3s2)CC1,106%,86.6%,88.5%,75.6%,105%,94.7%,89.9%,95.2%,87%,84.8%
COc1ccc(-c2nc(-c3cn(C)c4ncccc34)cs2)cc1,1.08% [100 µM] (active),-26.4% [100 µM] (active),14.1% [100 µM],14.4% [100 µM],-21.3% [100 µM] (active),8.63% [100 µM] (active),0.0611% [100 µM] (active),24.1% [100 µM],2.08% [100 µM] (active),2.81% [100 µM] (active)
Cc1ccc(-c2nc(/C=C3/C(=O)Nc4ccc(F)cc43)c3ccccn23)cc1,31.9%,87.2%,88.2%,70.2%,89.2%,-3.57% (active),60.5%,97.7%,77.4%,77.7%
COc1ccc(N2CCN(C(=O)c3sc4nc(C)c(Br)c(C)c4c3N)CC2)cc1,85.1%,79.9%,95.9%,59.4%,115%,92.6%,82.6%,103%,97.8%,93%
Cc1cccc2c1C[C@@]1(C2=O)C(c2ccc(C(C)(C)C)cc2)=NOS1=O (stereo not given in full),93.1%,79.2%,92.3%,77.1%,158%,108%,94.2%,77.1%,83.6%,80.1%
Nn1c(=O)c(=O)[nH]c2c(cnn2-c2ccccc2)c1=O,122%,98.9%,105%,82.2%,109%,105%,94.3%,113%,108%,101%
CCCCNC(=O)c1cc([N+](=O)[O-])cc(C2CCCCC2)c1O,19.5%,33.6%,31.9%,24.8%,49.1%,61.5%,35.3%,21.5%,36.5%,27.1%
O=C(CC(=O)Nc1cccc(C(=O)O)c1)Nc1cccc(C(=O)O)c1,90.7%,101%,102%,88.5%,102%,91.6%,86.5%,104%,94.2%,103%
O=C(/C=C/c1ccc(Cl)cc1)c1cccc(OCCCOc2cccc(C(=O)/C=C/c3ccc(Cl)cc3)c2)c1,107%,107%,103%,86.1%,95.6%,99.6%,95.4%,94.9%,92.9%,93.3%
COc1cc(C(=O)c2c(-c3ccccc3)oc3c(OC)cccc23)cc(OC)c1OC,53%,35.3%,22.1%,28.2%,61.4%,17.7%,19.6%,-28% (active),10.2%,11.4%
CC1=CCC(OC(=O)C(C)(C)CC(O)(C(C)O)C(O)C2(C)C=CC(Cc3ccc(C(C)C)cc3)(C(C)C)CC2)(C(C)C)CC1 (stereo not given),110%,98.3%,105%,81.5%,86.4%,102%,94.6%,76.2%,79.2%,94.1%
N#Cc1nc(-c2ccccc2)oc1S(=O)(=O)N1CCN(c2ccc(F)cc2)CC1,95.2%,118%,79.4%,80.3%,44.1%,53.8%,62.2%,110%,-31% (active),-15.7% (active)
Cc1ccc(S(=O)(=O)N2CCC(=O)c3ccccc32)cc1,56.9%,102%,81.2%,71.1%,89.1%,90.7%,91.9%,83.2%,66.3%,64.1%
NC(=O)c1c(NC(=O)c2cccc(C(F)(F)F)c2)sc2c1CCC(=O)C2,-18.5% (active),9.15% (active),3.64% (active),-95.9% (active),5.23% (active),-93.4% (active),-55% (active),53.2%,0.959% (active),-18.1% (active)
COc1ccc(C2CC(c3cc(OC)c(OC)c(OC)c3)=NO2)cc1OCCCCOc1cc2c(cc1OC)C(=O)N1CCC[C@H]1C=N2 (stereo not given in full),-35.2% (active),16.8%,32.2%,19.5%,-13.6% (active),0.735% (active),11.1%,-67.3% (active),69.3%,7.66% (active)

# Reference: PubChem BioAssay (NCI)
